# Data published in PMC8384837, “Expanding the binding specificity for RNA recognition by a PUF domain”.
# Tests used:
# Experiment in all cases: yeast three-hybrid, YBZ-1, SC-Leu-His + 0.5 mM 3-AT, 4 days
# Conditions in all cases: tags: N-Gal4 AD-HA kept; label: inside an RPR1-promoter hybrid RNA with tandem MS2 sites; ssRNA
# PUM1 PUF domain R6-LFC = target: T1, PUM1 PUF domain R6-LFC (Homo sapiens, UniProt Q14671 828-1176, N1043L;Y1044F;Q1047C)
# T1 sequence: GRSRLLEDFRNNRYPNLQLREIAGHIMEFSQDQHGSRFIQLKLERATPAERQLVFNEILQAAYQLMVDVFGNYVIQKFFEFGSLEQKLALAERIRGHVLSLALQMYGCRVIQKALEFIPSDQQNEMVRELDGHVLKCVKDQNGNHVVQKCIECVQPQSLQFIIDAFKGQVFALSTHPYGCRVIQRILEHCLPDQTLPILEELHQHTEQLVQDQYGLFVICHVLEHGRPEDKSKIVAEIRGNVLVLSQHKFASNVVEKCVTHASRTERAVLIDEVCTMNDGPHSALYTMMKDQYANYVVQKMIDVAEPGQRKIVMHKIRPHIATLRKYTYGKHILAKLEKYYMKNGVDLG
# In short: (§1)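 Matching RNA elements and Pumilio-1 PUF domain libraries, randomized at the three base-contacting residues of every repeat, were co-expressed from a centromeric plasmid in strain YBZ-1 (LexA–MS2 coat fusion, HIS3 reporter). The repeat regions were PCR-amplified and Illumina-sequenced from cells grown four days on SC-Leu (input) or SC-Leu-His + 0.5 mM 3-AT (selection). The interaction score is the log change in variant frequency from input to selection. It is computed in log2, with a pseudocount of 1 for absent variants.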
# PUM1 PUF domain R8-KYP = PUM1 PUF domain R8-KYP (Homo sapiens, UniProt Q14671 828-1176, N1122K;Q1126P)
# In short: as §1
# PUM1 PUF domain R4-RGY = PUM1 PUF domain R4-RGY (Homo sapiens, UniProt Q14671 828-1176, N971R;H972G;Q975Y)
# In short: as §1
# PUM1 PUF domain R3-GRV = PUM1 PUF domain R3-GRV (Homo sapiens, UniProt Q14671 828-1176, C935G;Q939V)
# In short: as §1
# PUM1 PUF domain R8-GWQ = PUM1 PUF domain R8-GWQ (Homo sapiens, UniProt Q14671 828-1176, N1122G;Y1123W)
# In short: as §1
# [1] = target: PUM1 PUF domain R3-THE R4-TFR R7-NPG (Homo sapiens, UniProt Q14671 828-1176, C935T;R936H;Q939E;N971T;H972F;Q975R;S1079N;N1080P;E1083G)
# Sequence of PUM1 PUF domain R3-THE R4-TFR R7-NPG (Q14671 828-1176 C935T/R936H/Q939E/N971T/H972F/Q975R/S1079N/N1080P/E1083G): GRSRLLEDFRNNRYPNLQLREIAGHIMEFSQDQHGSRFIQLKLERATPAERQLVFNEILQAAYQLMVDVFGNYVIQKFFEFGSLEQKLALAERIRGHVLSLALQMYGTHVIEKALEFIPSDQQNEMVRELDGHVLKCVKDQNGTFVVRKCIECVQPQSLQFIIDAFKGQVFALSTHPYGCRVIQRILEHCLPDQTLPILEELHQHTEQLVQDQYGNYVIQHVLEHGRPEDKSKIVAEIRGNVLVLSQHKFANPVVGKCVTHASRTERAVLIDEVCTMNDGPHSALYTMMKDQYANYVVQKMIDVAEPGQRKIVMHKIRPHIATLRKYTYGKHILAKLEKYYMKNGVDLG
# In short: as §1
# PUM1 PUF domain R3-KPG = PUM1 PUF domain R3-KPG (Homo sapiens, UniProt Q14671 828-1176, C935K;R936P;Q939G)
# In short: as §1
# PUM1 PUF domain R3-DNE = PUM1 PUF domain R3-DNE (Homo sapiens, UniProt Q14671 828-1176, C935D;R936N;Q939E)
# Sequence of PUM1 PUF domain R3-DNE (Q14671 828-1176 C935D/R936N/Q939E): as the sequence (Q14671 828-1176 C935T/R936H/Q939E/N971T/H972F/Q975R/S1079N/N1080P/E1083G) above, with T108D, H109N, T144N, F145H, R148Q, N252S, P253N, G256E counted along it
# In short: as §1
# PUM1 PUF domain R3-YRG = PUM1 PUF domain R3-YRG (Homo sapiens, UniProt Q14671 828-1176, C935Y;Q939G)
# Sequence of PUM1 PUF domain R3-YRG (Q14671 828-1176 C935Y/Q939G): as the sequence (Q14671 828-1176 C935T/R936H/Q939E/N971T/H972F/Q975R/S1079N/N1080P/E1083G) above, with T108Y, H109R, E112G, T144N, F145H, R148Q, N252S, P253N, G256E counted along it
# In short: as §1
# PUM1 PUF domain R8-KHF = PUM1 PUF domain R8-KHF (Homo sapiens, UniProt Q14671 828-1176, N1122K;Y1123H;Q1126F)
# In short: as §1
# PUM1 PUF domain R5-RAI = PUM1 PUF domain R5-RAI (Homo sapiens, UniProt Q14671 828-1176, C1007R;R1008A;Q1011I)
# Sequence of PUM1 PUF domain R5-RAI (Q14671 828-1176 C1007R/R1008A/Q1011I): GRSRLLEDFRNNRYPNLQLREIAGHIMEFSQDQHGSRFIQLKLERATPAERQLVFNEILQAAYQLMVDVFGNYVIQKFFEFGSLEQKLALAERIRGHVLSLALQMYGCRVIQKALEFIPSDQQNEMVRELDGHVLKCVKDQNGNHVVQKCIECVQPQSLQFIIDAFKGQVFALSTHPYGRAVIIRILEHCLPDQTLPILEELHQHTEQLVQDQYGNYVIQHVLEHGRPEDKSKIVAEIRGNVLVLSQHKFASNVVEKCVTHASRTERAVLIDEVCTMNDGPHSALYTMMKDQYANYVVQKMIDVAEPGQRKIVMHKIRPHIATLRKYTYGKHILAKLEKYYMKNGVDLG
# In short: as §1
# PUM1 PUF domain R5-TKR = PUM1 PUF domain R5-TKR (Homo sapiens, UniProt Q14671 828-1176, C1007T;R1008K;Q1011R)
# Sequence of PUM1 PUF domain R5-TKR (Q14671 828-1176 C1007T/R1008K/Q1011R): as the sequence (Q14671 828-1176 C1007R/R1008A/Q1011I) above, with R180T, A181K, I184R counted along it
# In short: as §1
# PUM1 PUF domain R5-KAD = PUM1 PUF domain R5-KAD (Homo sapiens, UniProt Q14671 828-1176, C1007K;R1008A;Q1011D)
# Sequence of PUM1 PUF domain R5-KAD (Q14671 828-1176 C1007K/R1008A/Q1011D): as the sequence (Q14671 828-1176 C1007R/R1008A/Q1011I) above, with R180K, I184D counted along it
# In short: as §1
# PUM1 PUF domain R5-DLR = PUM1 PUF domain R5-DLR (Homo sapiens, UniProt Q14671 828-1176, C1007D;R1008L;Q1011R)
# Sequence of PUM1 PUF domain R5-DLR (Q14671 828-1176 C1007D/R1008L/Q1011R): as the sequence (Q14671 828-1176 C1007R/R1008A/Q1011I) above, with R180D, A181L, I184R counted along it
# In short: as §1
# PUM1 PUF domain R4-HNI = PUM1 PUF domain R4-HNI (Homo sapiens, UniProt Q14671 828-1176, N971H;H972N;Q975I)
# In short: as §1
# PUM1 PUF domain R4-SNF = PUM1 PUF domain R4-SNF (Homo sapiens, UniProt Q14671 828-1176, N971S;H972N;Q975F)
# Sequence of PUM1 PUF domain R4-SNF (Q14671 828-1176 N971S/H972N/Q975F): as the sequence (Q14671 828-1176 C1007R/R1008A/Q1011I) above, with N144S, H145N, Q148F, R180C, A181R, I184Q counted along it
# In short: as §1
# PUM1 PUF domain R1-TFE = PUM1 PUF domain R1-TFE (Homo sapiens, UniProt Q14671 828-1176, S863T;R864F;Q867E)
# In short: as §1
sequence,measurement,setting,value
GGCUAGAACUAGUGGAUCCCCCGGCGCCCGGCGGCUCGAGCCCGGGUAAGUGUAAAUAGUCUGCAUGCCGCCGGGCGCCAUGCCUGCAGGUCGACUCUAGAAAACAUG,binding signal,PUM1 PUF domain R6-LFC,3.09 log2 enrichment (interaction score)
same,binding signal,PUM1 PUF domain R8-KYP,4.91 log2 enrichment (interaction score)
same,binding signal,PUM1 PUF domain R4-RGY,5.07 log2 enrichment (interaction score)
same,binding signal,PUM1 PUF domain R3-GRV,2.81 log2 enrichment (interaction score)
same,binding signal,PUM1 PUF domain R8-GWQ,2.82 log2 enrichment (interaction score)
GGCUAGAACUAGUGGAUCCCCCGGCGCCCGGCGGCUCGAGCCCGGGUAAGUUUACGUAGUCUGCAUGCCGCCGGGCGCCAUGCCUGCAGGUCGACUCUAGAAAACAUG,binding signal,[1],5.28 log2 enrichment (interaction score)
GGCUAGAACUAGUGGAUCCCCCGGCGCCCGGCGGCUCGAGCCCGGGUAAGUGUAAUUAGUCUGCAUGCCGCCGGGCGCCAUGCCUGCAGGUCGACUCUAGAAAACAUG,binding signal,PUM1 PUF domain R3-KPG,4.43 log2 enrichment (interaction score)
same,binding signal,PUM1 PUF domain R3-GRV,1.12 log2 enrichment (interaction score)
GGCUAGAACUAGUGGAUCCCCCGGCGCCCGGCGGCUCGAGCCCGGGUAAGUGUAAGUAGUCUGCAUGCCGCCGGGCGCCAUGCCUGCAGGUCGACUCUAGAAAACAUG,binding signal,PUM1 PUF domain R3-DNE,3.35 log2 enrichment (interaction score)
same,binding signal,PUM1 PUF domain R3-YRG,3.84 log2 enrichment (interaction score)
GGCUAGAACUAGUGGAUCCCCCGGCGCCCGGCGGCUCGAGCCCGGGUAAGGGUAAAUAGUCUGCAUGCCGCCGGGCGCCAUGCCUGCAGGUCGACUCUAGAAAACAUG,binding signal,PUM1 PUF domain R8-KHF,2.25 log2 enrichment (interaction score)
GGCUAGAACUAGUGGAUCCCCCGGCGCCCGGCGGCUCGAGCCCGGGUAAGUGUCAAUAGUCUGCAUGCCGCCGGGCGCCAUGCCUGCAGGUCGACUCUAGAAAACAUG,binding signal,PUM1 PUF domain R5-RAI,0.78 log2 enrichment (interaction score)
same,binding signal,PUM1 PUF domain R5-TKR,6.59 log2 enrichment (interaction score)
same,binding signal,PUM1 PUF domain R5-KAD,2.78 log2 enrichment (interaction score)
same,binding signal,PUM1 PUF domain R5-DLR,4.71 log2 enrichment (interaction score)
GGCUAGAACUAGUGGAUCCCCCGGCGCCCGGCGGCUCGAGCCCGGGUAAGUGUUAAUAGUCUGCAUGCCGCCGGGCGCCAUGCCUGCAGGUCGACUCUAGAAAACAUG,binding signal,PUM1 PUF domain R5-RAI,2.49 log2 enrichment (interaction score)
GGCUAGAACUAGUGGAUCCCCCGGCGCCCGGCGGCUCGAGCCCGGGUAAGCGUAAAUAGUCUGCAUGCCGCCGGGCGCCAUGCCUGCAGGUCGACUCUAGAAAACAUG,binding signal,PUM1 PUF domain R8-GWQ,3.56 log2 enrichment (interaction score)
GGCUAGAACUAGUGGAUCCCCCGGCGCCCGGCGGCUCGAGCCCGGGUAAGUGUAUAUAGUCUGCAUGCCGCCGGGCGCCAUGCCUGCAGGUCGACUCUAGAAAACAUG,binding signal,PUM1 PUF domain R4-HNI,4.84 log2 enrichment (interaction score)
GGCUAGAACUAGUGGAUCCCCCGGCGCCCGGCGGCUCGAGCCCGGGUAAGUGUACAUAGUCUGCAUGCCGCCGGGCGCCAUGCCUGCAGGUCGACUCUAGAAAACAUG,binding signal,PUM1 PUF domain R4-SNF,3.39 log2 enrichment (interaction score)
GGCUAGAACUAGUGGAUCCCCCGGCGCCCGGCGGCUCGAGCCCGGGUAAGUGUAAAUGGUCUGCAUGCCGCCGGGCGCCAUGCCUGCAGGUCGACUCUAGAAAACAUG,binding signal,PUM1 PUF domain R1-TFE,6.33 log2 enrichment (interaction score)
GGCUAGAACUAGUGGAUCCCCCGGCGCCCGGCGGCUCGAGCCCGGGUAAGUGUAAAUUGUCUGCAUGCCGCCGGGCGCCAUGCCUGCAGGUCGACUCUAGAAAACAUG,binding signal,PUM1 PUF domain R1-TFE,3.49 log2 enrichment (interaction score)
